# Screens deposited in PubChem by National Center for Advancing Translational Sciences (NCATS).
# Most compounds without a hit are left out; they make up all but 10% or so of the library.
# KinaseGlo FLuc – Counterscreen for Luciferase (Kinase-Glo TM) Inhibition; Luciferin 4-monooxygenase (Photuris pensylvanica), Q27757; Potency, µM (titrated, usually from 38.3 µM), inactives show top-dose activity change, negative = inhibition, most hits filed as inhibitors; 0.28% of 200,000 active; Kinase-Glo luciferase, ATP luminescence, 8 min; active means well fitted inhibition curve with a large enough effect; inconclusive means small, poorly fitted or top-dose-only effect; further: potency means the concentration at half of the fitted maximal effect; nearly all actives have a fitted effect of over 60% in size
#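 Substrate mix (final 50 mM imidazole pH 7.2, 50 mM KCl, 7 mM MgCl2, 10 uM ATP, 0.01% Tween 20, 0.05% BSA) plus pin-tool compound, then Kinase-Glo detection mix; 8 min ambient, luminescence read.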
# ALDH1A1 inh – qHTS Assay for Inhibitors of Aldehyde Dehydrogenase 1 (ALDH1A1); 7.3% of 220,000 active; AID 1030, 2008; Aldehyde dehydrogenase 1A1 (Homo sapiens), P00352; Potency, µM (doses to about 75.3 µM), for the others: at the top dose activity, negative = inhibition, actives largely listed as inhibitors; Purified ALDH1A1, NADH fluorescence, propionaldehyde substrate;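 further: potency means the concentration at half of the fitted maximal effect; plate controls were no enzyme wells and a reference inhibitor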
# Target sequence (P00352 whole entry, looked up): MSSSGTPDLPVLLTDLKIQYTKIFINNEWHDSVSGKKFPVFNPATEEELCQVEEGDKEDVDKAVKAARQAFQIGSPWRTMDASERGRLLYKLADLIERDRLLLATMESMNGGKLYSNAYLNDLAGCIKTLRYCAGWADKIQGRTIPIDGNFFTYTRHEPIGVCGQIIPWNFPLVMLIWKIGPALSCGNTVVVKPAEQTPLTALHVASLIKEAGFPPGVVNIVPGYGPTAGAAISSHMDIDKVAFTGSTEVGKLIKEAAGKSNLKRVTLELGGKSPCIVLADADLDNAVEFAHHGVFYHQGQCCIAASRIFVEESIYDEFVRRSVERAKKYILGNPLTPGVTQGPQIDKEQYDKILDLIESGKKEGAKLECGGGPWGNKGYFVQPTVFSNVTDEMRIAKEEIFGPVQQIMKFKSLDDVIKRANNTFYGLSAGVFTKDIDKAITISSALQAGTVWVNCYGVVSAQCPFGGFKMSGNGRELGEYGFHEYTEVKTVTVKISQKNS
# HPGD inh – qHTS Assay for Inhibitors of HPGD (15-Hydroxyprostaglandin Dehydrogenase); 15-hydroxyprostaglandin dehydrogenase [NAD(+)] (Homo sapiens), P15428; purified HPGD, NADH fluorescence kinetic, PGE2 substrate; Potency, µM, inactives show at the highest dose activity change, negative = inhibition, actives largely listed as inhibitors; 4.3% of 150,000 active; AID 894, 2007; further: potency means the concentration at half of the fitted maximal effect
# Target sequence (P15428 whole entry, looked up): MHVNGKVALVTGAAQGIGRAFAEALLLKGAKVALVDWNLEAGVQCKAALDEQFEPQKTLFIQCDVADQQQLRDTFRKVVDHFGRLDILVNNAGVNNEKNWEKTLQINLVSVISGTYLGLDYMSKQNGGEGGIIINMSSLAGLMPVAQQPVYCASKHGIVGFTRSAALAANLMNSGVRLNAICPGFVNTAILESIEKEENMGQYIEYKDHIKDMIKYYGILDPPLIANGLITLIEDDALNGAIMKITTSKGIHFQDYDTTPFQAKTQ
#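 20 nM HPGD preincubated 15 min at room temperature with compound in 50 mM Tris-HCl pH 8, 0.01% Tween 20. Started with 1 mM NAD+ and 30 uM prostaglandin E2; NADH fluorescence (360/450 nm) read 5 times over 30-s intervals, last minus first.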
# PNC inhibitor – High Content Assay for Compounds that inhibit the Assembly of the Perinucleolar Compartment; PC3M PTB-GFP, PNC prevalence imaging, 16 h; hits give low values; activity change (PNC), negative = inhibition, % at 10 µM; 3.1% of 140,000 active;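 active means readout at or below -70, meaning at least 70% loss of cells showing the perinucleolar compartment, a nuclear body marking cancer cells; inconclusive means readout between -30 and a set limit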;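 further: plate controls were DMSO wells for no effect and camptothecin positive control wells for full effect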
#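 Compounds are pinned in duplicate onto adhered PC3M cells stably expressing GFP-tagged PTB and incubated 16 h at 37 C. Cells are then fixed, nuclei stained with Hoechst, and PNC-positive cells counted.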
# Lamin A splicing – qHTS Assay for Modulators of Lamin A Splicing | HeLa LMNA splicing GFP/RFP minigene ratio, 48 h | Potency, µM (titrated, usually from 46.1 µM), inactives show at the top dose ratio change, negative = inhibition, usual class: inhibitors | 0.01% of 200,000 active | AID 1487, 2009; active means well fitted inhibition curve with a large enough effect in the signal ratio, with a control signal flat, not every such curve was filed as active; inconclusive means small, poorly fitted or top-dose-only effect, or effect the other way, or a change in a side signal; the % refers to the signal ratio; further: potency means the concentration at half of the fitted maximal effect
#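 S3 HeLa stable clones carrying a lamin A-EGFP splicing minigene plus DsRed2 were seeded at 600 cells/well in Opti-MEM with 2% FBS, pin-dosed and incubated 48 h at 37°C. Acumen cytometry (488 nm) gave the GFP/RFP total-intensity ratio.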
# Starred values were filed as active, the others as inactive; ? = inconclusive; . = not tested or not shown; ! = a repeat was not active; [ ] = another dose, or the depositor's remark. Unless noted, the call rests on the fitted dose curve; in most records, active means well fitted inhibition curve with a large enough effect (not every such curve was filed as active); inconclusive means small, poorly fitted or top-dose-only effect, or another doubt; inactive means no such curve, though single readings can be large or run the other way. Unless noted, on the % scale 0 is the no-effect control and ±100 the full control effect.
SMILES,KinaseGlo FLuc,ALDH1A1 inh,HPGD inh,PNC inhibitor,Lamin A splicing
COc1cc(/C=C(\C#N)C(=O)NC2CCCCC2C)ccc1OS(=O)(=O)c1ccc(C)cc1 (stereo not given),1%,8.9µM*,?,?,?
COC(=O)NC(NC(=S)Nc1ccccc1OC)C(Cl)(Cl)Cl (stereo not given),.,3.2µM*,.,87,-17%
COc1cccc(C(=O)Oc2ccccc2/C=C\C(=O)c2cc3ccccc3o2)c1,-2%,-10%,-30%,25,?
O=C(On1c(-c2ccccc2)nc2ccccc2c1=O)c1ccco1,-3%,8.9µM*,?,10,10%
CCOc1cccc(=O)c2c(C)n(CC(=O)c3ccccc3)c(C)c12,-8%,8.9µM*,.,.,.
Cn1c(=O)cc(OCCCC(=O)NCc2ccco2)c2ccccc21,-3%,20µM*,20µM*,2,?
CC(=O)NC1C(=O)N=C(SCC(=O)NCc2ccccc2)NC1=O (stereo not given),0%,?,-9%,-100*,4%
Cn1nccc1C(=O)Nn1cnnc1,.,11%,.,10,-6%
Cc1ccc(-c2csc(N(C)C(=O)c3c(C)nn(-c4ccccc4)c3Cl)n2)cc1,4%,-9%,-17%,-99*,-18%
C(=Nc1cnc2ccccc2c1)c1ccc2ccccc2n1,-1%[7.66 µM],?,?,.,.
C/C=C(/C)C#N,.,9%,-18%,.,.
Cc1cccc(N(CC(=O)NCc2ccccc2)C(=O)Cn2nnc(-c3ccc(C)o3)n2)c1,-3%,-3%,-7%,-84*,-3%
Cc1ccccc1C1CC(=O)Oc2cc(C)c(Br)c(C)c21 (stereo not given),0%[39.9 µM],2%,-4%,.,.
COc1ccccc1OCc1ccc(C(=O)NC(C)(C)C)o1,0%,?,-11%,-18,?
CCC(C)n1c(SCc2ccc([N+](=O)[O-])cc2)nc2ccsc2c1=O (stereo not given),-6%,7%,-4%,-119*,?
Cc1cccc(C(=O)Nc2cc3c(cc2C)n(C)c(=O)n3C)c1,.,.,.,.,25%[46 µM]
CC(=O)N1c2ccc(S(=O)(=O)N3CCN(c4ccc(C)cc4C)CC3)cc2CC1C (stereo not given),.,.,.,.,10%[46 µM]
CC(=O)Oc1ccc(Oc2ccc(-c3noc(C)n3)cc2)cc1,0%,0%,-28%,-12,?
CSc1nc2nc3c(cc2c(=O)n1-c1ccccc1)COC(C)(C)C3,0%,14µM*,.,.,20%[46 µM]
S=C(Nc1ccc(N2CCOCC2)cc1)Nc1ccc2snnc2c1,-2%,25µM*,.,.,?
Oc1c(C(c2ccccc2)N2CCC(O)CC2)sc2nc(-c3ccco3)nn12 (stereo not given),.,.,.,.,-6%[46 µM]
CCOC(=O)C1(CCOc2ccccc2)CCN(Cc2ccc(NC(C)=O)cc2)CC1,-1%,9%,.,.,-12%[46 µM]
COc1ccc(-n2c(CN3CCN(Cc4ccccc4)CC3)nc3ccc([N+](=O)[O-])cc3c2=O)c(OC)c1,2%,20µM*,.,.,.
COc1ccc(CC(=O)NCc2ccc3c(c2)CCN3C(=O)c2ccc(C)cc2)cc1OC,.,.,.,.,-2%[46 µM]
Cc1ccc(C(=O)NC(=S)Nc2ccccc2C(F)(F)F)cc1,.,13µM*,.,?,?
SMILES,KinaseGlo FLuc,ALDH1A1 inh,HPGD inh,PNC inhibitor,Lamin A splicing
Cc1ccc(-c2c(C(=O)NCc3ccc(F)cc3)oc(=O)c3ccccc23)cc1,-3%,7.1µM*,-19%,?,-1%
COc1ccc(-c2cc3c(=O)n(CC(=O)NC4CCN(Cc5ccccc5)CC4)ncn3n2)cc1,0%,6%,-12%,-90*,13%
O=C(OCc1cc(=O)n2nc(C3CCCCC3)sc2n1)c1ccc(F)cc1,.,.,.,.,4%[46 µM]
Cc1ccc(OCc2cc(=O)n3ccsc3n2)c(NC(=O)c2ccco2)c1,.,.,.,.,-19%[46 µM]
O=C(O)CSc1ccc(N=C=S)cc1,-4%[7.66 µM],-7%[13.5 µM],-4%,.,.
O=C(NN=C1C2CC3CC(C2)CC1C3)c1ccncc1,-5%,-8%,2%,-26,6%
Fc1ccc(CNc2ncnc3c2c(-c2ccccc2)cn3-c2ccccc2)cc1,.,.,.,.,-22%[46 µM]
N#Cc1c(N)n[nH]c1CCCN,-4%,-3%,-8%,-22,7%
C[C@H](N)c1nnc(SCc2c(Cl)cccc2Cl)o1,-2%,-4%,32µM*,3,-2%
Nn1c(=O)c2ccccc2n2c(SCc3ccc(C(F)(F)F)cc3)nnc12,14%,22µM*,11µM*,18,-2%
Cn1cccc1/C=N/n1c(-c2ccccc2)n[nH]c1=S,-2%,-14%,14µM*,11,15%[0.0737 µM]
C[C@@H](CCc1ccccc1)NC[C@H](O)c1ccc(O)c(C(N)=O)c1,-3%[17.1 µM],?,?,.,?
C[N+]1(C)C2CCC1CC(OC(=O)C(O)c1ccccc1)C2 (stereo not given),-1%,3%,-19%,.,.
NC(=O)c1c(NC(=O)C2CCCO2)sc2c1CCC2 (stereo not given),-4%,22µM*,-8%,1,12%
Cc1ccc(N(C)C(=O)CN2C(=O)CCc3cc(S(=O)(=O)N4CCOCC4)ccc32)cc1,.,.,.,.,0%[46 µM]
CCN(CC)c1ccc(/C=N/NC(=O)c2cccc(S(=O)(=O)Nc3ccccc3OC)c2)cc1,-2%,10µM*,.,.,-3%[46 µM]
COCCNc1nc(C)nc2c1nc(-c1ccccc1)n2CCN1CCCC1,-2%,?,?,.,.
Cc1ccc(S(=O)(=O)NCC(=O)N(CC(=O)NCc2ccco2)Cc2ccco2)cc1,-6%,8.9µM*,.,.,-18%[46 µM]
COc1ccc(NC(=S)N(Cc2ccc(Cl)cc2)Cc2ccc(C(=O)O)cc2)cc1Cl,-2%,20µM*,.,.,?
COc1ccc(C2=Nc3ccccc3OC2)cc1,-11%,22µM*,-19%,-26,?
Cc1ccc(CN(C(=O)c2ccccc2)c2ccccn2)o1,.,.,.,.,-1%[46 µM]
Cn1c(=O)n(C)c2cc(NC(=O)CCl)ccc21,6%,0.71µM*,-13%,?,?
Cc1oc(-c2ccccc2)nc1CSc1nc2c(c(=O)[nH]1)CCC2,-3%,7%,4.5µM*,?,9%
COc1ccc(C2C(=O)N(C3CCC(C)CC3)CC(=O)N2Cc2ccc(C)cc2)cc1OC (stereo not given),.,.,.,.,-2%[46 µM]
Cc1cccc(NC(=O)N2CCN(Cc3ccc(Cl)cc3)CC2)c1,-3%,8%,.,.,.
CCN(C(=O)CSc1nc2ccccc2n1CC(=O)N(C)C1CCCCC1)c1ccccc1,.,.,.,.,15%[46 µM]
Cc1cc(=O)[nH]c(S/C=C/c2ccccc2)n1,?,-5%,20µM*,-29,-7%
